A selection: hits, their analogues and other compounds. The true share with any hit is near 11%.
BAZ2B block – qHTS Assay for Inhibitors of BAZ2B; Bromodomain adjacent to zinc finger domain protein 2B (Homo sapiens), Q9UIF8; AlphaScreen BAZ2B-H3K14Ac peptide displacement; Potency, µM (top dose mostly 114 µM), for inactives: top-dose activity change, negative = inhibition, actives largely listed as inhibitors; hit rate 4.4% among 360,000; AID 504333, 2011; also: % is scaled to controls: 0 for no effect and ±100 for the full control effect; nearly all actives have a fitted effect of over 60% in size
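In this displacement format the biotinylated H3(5-23) peptide acetylated at Lys14 serves as ligand at 50 nM, with BAZ2B at 50 nM in PBS pH 7.4 containing 0.01% Tween-20. Donor and acceptor beads are 10 ug/mL final.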
G9a block – qHTS Assay for Inhibitors of Histone Lysine Methyltransferase G9a. G9a H3K9 monomethylation, AlphaScreen, 2 h. hit rate 8.8% among 350,000. Histone-lysine N-methyltransferase EHMT2 (Homo sapiens), Q96KQ7. Potency, µM (top dose mostly 102 µM), for inactives: top-dose activity, negative = inhibition, hits mostly inhibitors; also: % is scaled to controls: 0 for no effect and ±100 for the full control effect; nearly all actives have a fitted effect of over 75% in size
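Signal arises when biotinylated H3K9 peptide, once monomethylated, bridges streptavidin donor and antibody-captured acceptor beads. Enzyme at 20 nM was preincubated 15 min with test compounds; peptide 500 nM and SAM 20 uM then reacted for 2 h.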
JMJD2A Tudor – qHTS Assay for Inhibitors of JMJD2A-Tudor Domain; Lysine-specific demethylase 4A (Homo sapiens), O75164; AlphaScreen JMJD2A-Tudor / H3K4me3 peptide binding; Potency, µM (doses to about 114 µM), inactives show at the top dose activity change, negative = inhibition, hits mostly inhibitors; hit rate 4.4% among 390,000; AID 504339, 2011; also: % is scaled to controls: 0 for no effect and ±100 for the full control effect; nearly all actives have a fitted effect of over 50% in size
HP1b binding inh – HTS for Inhibitors of HP1-beta Chromodomain Interactions with Methylated Histone Tails; Chromobox protein homolog 1 (Homo sapiens), P83916; AlphaScreen HP1-beta / biotin-H3K9me3 peptide binding; Potency, µM (top dose mostly 114 µM), without a hit: top-dose activity change, negative = inhibition, hits mostly inhibitors; hit rate 0.56% among 390,000; AID 540317, 2011; also: nearly all actives have a fitted effect of over 70% in size
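HP1-beta protein (50 nM final) preincubated 30 min at room temperature with biotinylated H3(1-18)K9me3 peptide (50 nM) in PBS pH 7.4, 0.01% Tween-20, then compound added for 30 min. AlphaScreen streptavidin donor/nickel chelate acceptor beads (10 ug/mL final), 30 min dark, luminescence read.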
VDR inh – Inhibitors of the vitamin D receptor (VDR): qHTS; Vitamin D3 receptor (Homo sapiens), P11473; VDR-SRC2-3 peptide fluorescence polarization, 2 h; Potency, µM, without a hit: max response, negative = inhibition, usual class: inhibitors; hit rate 0.93% among 400,000; AID 504847, 2011; also: % is scaled to controls: 0 for no effect and ±100 for the full control effect
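Fluorescence polarization assay of small-molecule disruption of VDR binding to coregulator peptide SRC2-3. Compounds and controls pin-transferred, then read after 2 h incubation at ambient room temperature.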
PLK1 PBD block – qHTS for Inhibitors of PLK1-PDB (polo-like kinase 1 - polo-box domain): Primary Screen. Serine/threonine-protein kinase PLK1 (Homo sapiens), P53350. AID 720504, 2013. Potency, µM, without a hit: max response, negative = inhibition, most hits filed as inhibitors. hit rate 2.8% among 360,000. Plk1 PBD binding of FITC phosphopeptide, fluorescence polarization; also: series mostly up to about 57 µM; % is scaled to controls: 0 for no effect and ±100 for the full control effect; nearly all actives have a fitted effect of over 65% in size
Starred values were filed as active, the others as inactive; ? = inconclusive; . = no result given; [ ] = dose if it differs, or a comment. Calls follow the shape of the dose curve; as a rule, active = well fitted curve in the direction sought with a large enough effect; inconclusive = small, poorly fitted or top-dose-only effect, or another doubt; inactive = no such curve, though single readings can be large; an effect the other way counts as inactive or inconclusive. Potency is read from the fitted curve at half-maximal effect.

SMILES | BAZ2B block | G9a block | JMJD2A Tudor | HP1b binding inh | VDR inh | PLK1 PBD block
CC1CCCCN1S(=O)(=O)c1ccc(C(=O)Nc2sc3c(c2C(N)=O)CC(C)(C)NC3(C)C)cc1 (stereo not drawn) | -1% | -24%[59 µM] | -22% | 26% | 8% | .
COc1ccccc1NC(=O)CC(=O)c1ccccc1 | 8% | 18% | ? | 18% | ? | 30µM*
O=[N+]([O-])c1ccc(/C=N/N2CCN(Cc3ccccc3)CC2)cc1 | 13µM* | 50µM* | 45µM* | ? | 19% | 2%
CC(C)Oc1ccc(CNC(=O)c2ccc3c(c2)N(C)C(=O)C2CCCCN32)cc1 (stereo not drawn) | ? | -19%[59 µM] | -31% | 10%[57 µM] | 15% | .
O=C(OCC(=O)N1CCN(C(=O)c2ccco2)CC1)c1cc(-c2ccccc2)nc2ccccc12 | ? | ? | ? | -19% | 11% | -16%
CCN1CCN(C(c2cccc(OC)c2)c2sc3nc(C)nn3c2O)CC1 (stereo not drawn) | -1% | 7%[59 µM] | -24% | 22% | -9% | 6%
CC(C)(C)OC(=O)N1CCC[C@@H]1C(=O)NCc1ccccc1Cl | . | . | . | . | . | -8%
CC1CCCCC1NC(=O)CSc1nncs1 (stereo not drawn) | 5% | 17% | 0% | 71% | 1% | -3%
COC(=O)C1=NN(C(=O)c2ccc(Cl)cc2)C(O)(c2ccccc2)C1 (stereo not drawn) | 6% | -44%[59 µM] | -35% | 1% | -3% | -11%
Cc1ccc(C)c(CSc2nnc(-c3ccccn3)n2N)c1 | . | -24%[59 µM] | 40µM* | 26% | -8% | -26%
C=CCNc1nc(C2(C)CC3(CC(C)(C)OC3=O)C(=O)O2)cs1 (stereo not drawn) | 1% | 40µM* | -13% | 18% | 8% | -15%
c1ccc2c(c1)ncn2Cc1nnc2sc(-c3ccc4c(c3)OCO4)nn12 | ? | . | -34% | ? | -9% | 19µM*
CC(O)(c1cccnc1)c1nc(-c2cccc(C#N)c2)cs1 (stereo not drawn) | . | . | . | . | . | 0%
COc1ccc(N(Cc2cc3ccc(C)cc3[nH]c2=O)C(=O)c2ccco2)cc1 | 12% | 71µM* | -1% | 34% | -1% | -7%
Cc1ccc(-c2nc(CN3CCCCC3c3cccc(F)c3)c(C)o2)o1 (stereo not drawn) | -39% | 40µM* | ? | -21% | -11% | 3%
O=C1C=CC2=C3c4cc(O)c(O)cc4C[C@@]3(O)COC2=C1 | . | . | . | . | 11µM* | .
O=C(NCCCn1ccnc1)/C(=C/c1ccccc1)NC(=O)c1ccccc1 | ? | -14%[12.7 µM] | 45µM* | 6% | -2% | 24µM*
O=C(OCC(=O)N1CCN(C(=O)c2ccco2)CC1)c1cc(-c2cccc(Br)c2)nc2ccccc12 | -39% | 14µM* | -31% | -14% | 9% | -7%
CCOC(=O)C1=C(CSc2nc(C)ccc2C#N)OC(N)=C(C#N)C1c1cccc(OC)c1OC (stereo not drawn) | 56µM* | 7.1µM* | ? | 16% | 15% | 21µM*
O=C(Nc1ccccc1)c1ccc(N2CCN(c3ccccc3)CC2)c(S(=O)(=O)N2CCOCC2)c1 | 79µM* | 16% | 16% | 19% | -18% | -4%
Cc1ccc(N/C(N)=N/c2nc(C)cc(N3CCCCC3)n2)c(C)c1 | ? | -2% | -6%[11.4 µM] | 6% | 3% | -2%
COCOc1ccc(/C=C/C(=O)c2c(OCOC)cc(OCOC)c(CC=C(C)C)c2O)cc1OCOC | . | . | ? | -18% | -1% | 2%
O=[N+]([O-])c1ccc(O)c(/C=N/n2c(-c3ccccc3)n[nH]c2=S)c1 | -10% | -14%[0.501 µM] | 5.6µM* | 12% | -14% | -20%
COc1ccc(C2CC(=O)c3cc(-c4nc(-c5ccc(Cl)cc5)cs4)c(=O)[nH]c3C2)cc1OC (stereo not drawn) | ? | -38%[59 µM] | 3% | 36% | -11% | .
CN(C)c1ccc(NC(=O)CN2C(=O)c3ccccc3Sc3ccc(C(=O)N4CCCC4)cc32)cc1 | ? | 4.5µM* | ? | -16% | 7% | .
SMILES | BAZ2B block | G9a block | JMJD2A Tudor | HP1b binding inh | VDR inh | PLK1 PBD block
O=C(CCCSc1nnc(-c2cccs2)n1CC1CCCO1)c1ccccc1 (stereo not drawn) | -5% | -45%[2.33 µM] | 79µM* | 34% | -2% | 1%
Cc1ccccc1-c1nnc(Cc2ccccc2)o1 | 29% | 37%[59 µM] | 20% | 65% | 6% | -2%
N#Cc1c(Sc2ncc(C(F)(F)F)cc2Cl)nsc1C/C=N\OCc1c(F)cccc1Cl | 40µM* | 10µM* | ? | -23% | ? | -9%
O=C(Nc1ccc([N+](=O)[O-])cc1)c1cccc([N+](=O)[O-])c1 | . | . | . | . | . | -2%
COC(=O)c1ccccc1NC(=O)[C@H]1O[C@@H]2OC(C)(C)O[C@@H]2[C@H]2OC(C)(C)O[C@H]21 | -2% | -31%[59 µM] | -15% | 12% | 4% | .
CC(C)S(=O)(=O)C1=NSC2=NC(=O)/C(=C\c3ccc(-c4cccc(C(=O)O)c4)o3)C(=N)N21 | 79µM* | 40µM* | ? | 10% | 3% | -14%
O=C(NNC(=S)Nc1ccccc1)C1CC1 | -3% | -5% | -5% | 40% | -5% | -12%
CCCCc1ccc(NC(=O)Cn2c(=O)c(N3CCCCC3)c(N)n(C)c2=O)cc1 | . | . | 4% | 2% | -7% | 4%
COC(=O)c1cc(CSc2nnc(NC3CCCCC3)s2)oc1C | ? | ? | 89µM* | 19% | -5% | -11%
CCOC(=O)C(=NCC1CCCO1)NNc1cc(Cl)ccc1Cl (stereo not drawn) | ? | 35µM* | ? | 2% | 2% | -16%
CSc1ccccc1NC(=O)CN(C)C(=O)c1ccc(-n2cccn2)cc1 | -5% | 24%[12.7 µM] | -6% | 35% | -3% | -14%
COc1ccc(-n2nc3c(c2NC(=O)C24CC5CC(CC(C5)C2)C4)CS(=O)C3)cc1 (stereo not drawn) | -5% | 79µM* | -12% | 36% | -9% | -14%
COCCNC(=O)C1(C(F)(F)F)C/C(=C/CCO)CCCO1 (stereo not drawn) | . | . | -1% | 27% | -3% | .
Cc1cccc(NC(=S)NNC(=O)c2ccco2)c1 | -6% | -9%[12.7 µM] | -18% | 2% | 1% | -17%
COc1cccc(/C(O)=C/C(=O)C(=O)Nc2ccc(S(=O)(=O)NC(C)=O)cc2)c1 | ? | 10µM* | 8.9µM* | 7% | -12% | -4%
Cc1cc(NC(=O)Cn2c(=O)oc3cc(S(=O)(=O)N4CCCC4)ccc32)ccc1Br | -2% | 2%[59 µM] | -4% | 38% | 3% | .
COc1cccc(C(=O)NCCNC(=O)c2ccco2)c1 | 2% | 31% | 1% | 3% | 0% | -21%
CC(CC(=O)Nc1ccc2c(c1)c(=O)n(C)n2Cc1ccc(F)cc1)C(F)(F)F (stereo not drawn) | . | . | . | . | . | -2%

Source: PubChem (National Center for Advancing Translational Sciences (NCATS))
